Casp6 inh = inhibitors of human caspase-6. AID 686996. P55212. 350,000 tested, 0.53% active. inhibition, % at 12.5 µM. purified caspase-6, Z-VEID-R110 cleavage fluorescence;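 active = mean inhibition across replicates at least about 35%, with every replicate also reaching that limit, limit read from the data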
Target sequence (P55212 24-179 limits assumed): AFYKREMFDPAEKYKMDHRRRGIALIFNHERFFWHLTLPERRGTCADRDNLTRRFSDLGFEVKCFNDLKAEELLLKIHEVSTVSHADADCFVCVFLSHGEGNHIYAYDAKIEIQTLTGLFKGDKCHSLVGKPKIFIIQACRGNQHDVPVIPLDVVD
Target sequence (P55212 194-293 limits assumed): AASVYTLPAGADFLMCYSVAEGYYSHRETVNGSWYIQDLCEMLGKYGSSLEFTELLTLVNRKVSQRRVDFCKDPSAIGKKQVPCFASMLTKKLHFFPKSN
LEDGF integ inh = blocks HIV-1 LEDGF/p75-dependent DNA integration; TR-FRET IN-LEDGF/p75 DNA integration, Eu/Cy5; AID 743269; inhibition, % at 3.7 µM; 370,000 tested, 0.64% active;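 active = inhibition above the screen-wide mean plus 3 SD, cut at about 13% in these data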;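 also: signal is the Cy5 over europium emission ratio at 671 and 618 nm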
MBD2 inh = blocks human MBD2 binding to methylated DNA; Q9UBB5; TR-FRET, MBD2 binding to methylated oligonucleotide; inhibition, % at 4.4 µM; 370,000 tested, 0.31% active; AID 686964; in the data active = inhibition above about 13%
Target sequence (Q9UBB5 whole entry, looked up): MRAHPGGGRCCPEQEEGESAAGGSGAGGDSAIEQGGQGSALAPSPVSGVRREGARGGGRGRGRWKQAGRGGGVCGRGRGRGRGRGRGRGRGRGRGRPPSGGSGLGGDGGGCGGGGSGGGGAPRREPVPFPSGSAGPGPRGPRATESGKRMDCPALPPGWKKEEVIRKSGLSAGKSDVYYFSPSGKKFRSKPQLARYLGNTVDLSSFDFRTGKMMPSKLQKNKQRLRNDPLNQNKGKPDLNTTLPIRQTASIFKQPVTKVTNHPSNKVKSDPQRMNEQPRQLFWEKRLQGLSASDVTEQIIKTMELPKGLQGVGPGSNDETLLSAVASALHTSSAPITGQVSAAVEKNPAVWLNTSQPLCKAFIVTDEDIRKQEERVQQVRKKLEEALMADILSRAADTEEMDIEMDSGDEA
UHRF1 binding = human UHRF1 methylated DNA binding inhibitors. Q96T88. UHRF1 binding to methylated oligo, TR-FRET. inhibition, % at 4.4 µM. 370,000 tested, 0.75% active; in the data active = inhibition above about 21%;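 also: UHRF1 SRA domain binding a hemimethylated CpG hairpin DNA probe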
Large screens that a line does not name were inactive. Only some compounds are listed: those with a hit (about 1.4% of all), similar ones and a draw of the others.

CCOc1cc(/C=N\NC(=O)c2ccc(C)nc2)ccc1OC(=O)c1ccc(F)cc1	none
CCCCCC(=O)N1CC2(C)CN(C(=O)CCCCC)CC(C)(C1)C2=O	MBD2 inh 15, UHRF1 binding 23 (no result: Casp6 inh)
COc1ccc(NC(=O)N2C[C@H]3[C@@H](c4ccccc42)[C@H](CO)N3Cc2ccccn2)cc1	none (no result: LEDGF integ inh, MBD2 inh, UHRF1 binding)
CCCCNS(=O)(=O)c1cc(-c2nn(C)c(=O)c3ccccc23)ccc1C	Casp6 inh 36
COC(=O)c1ccc2nc(-c3ccc(Cl)cc3)c(Cc3ccccc3OC)n2c1	none
CCC(C)N(C(=O)CCC(=O)Nc1cc(C)on1)C(C(=O)NC(C)(C)C)c1ccccc1Cl (configuration not stated)	none
CCOC(=O)CN1C(=O)CCSc2ccc(Cl)cc21	UHRF1 binding 35.9
C[C@H]1CN([C@@H](C)CO)C(=O)c2cc(NC(=O)CCCN(C)C)ccc2O[C@@H]1CN(C)C(=O)NC1CCCCC1	none (no result: LEDGF integ inh, MBD2 inh, UHRF1 binding)
CC(=O)Nc1ccc(NC(=O)COC(=O)c2n[nH]c3ccccc23)cc1	UHRF1 binding 32
C[C@@H]1CN([C@H](C)CO)C(=O)c2cc(NS(=O)(=O)c3ccccc3)ccc2O[C@@H](C)CCCCO[C@H]1CN(C)C(=O)Nc1ccc2c(c1)OCO2	none (no result: LEDGF integ inh, MBD2 inh, UHRF1 binding)
Cc1ccc(C(=O)Nc2ccc(C(=O)O)cc2NC(=O)c2ccc(C)cc2)cc1	LEDGF integ inh 27
COc1ccc(NC(=O)N(C)C[C@H]2Oc3ccc(NC(=O)Cn4cnnn4)cc3CC(=O)N([C@@H](C)CO)C[C@H]2C)cc1	none (no result: LEDGF integ inh, MBD2 inh, UHRF1 binding)
CC(C)Cn1cnc2c(c1=N)C(c1ccccc1)C1=C(CC(C)(C)CC1=O)O2 (configuration not stated)	none
Cc1ccc(SCCC(=O)Nc2ccccc2C(=O)NC(C)C)cc1	UHRF1 binding 22 (no result: Casp6 inh)
COC(=O)c1ccc2nc(-c3ccc(Cl)cc3)c(Cc3ccccc3)n2c1	UHRF1 binding 23
O=C(COC(=O)c1ccc([N+](=O)[O-])o1)NCCCc1ccccc1	Casp6 inh 49
CCOC(=O)CN1C(=O)S/C(=C\c2ccc(-c3cccc(C(=O)O)c3C)o2)C1=O	none
COc1ccc(CCNC(=O)COC(=O)c2ccc([N+](=O)[O-])o2)cc1	Casp6 inh 59
CO[C@@H]1CN(C)C(=O)c2ccc(NC(=O)C3CCCC3)cc2OC[C@@H](C)N(C)C[C@H]1C	none (no result: LEDGF integ inh, MBD2 inh, UHRF1 binding)
Cc1[nH]ncc1Nc1c(C(C)C)cccc1C(C)C	Casp6 inh 55
CCCc1cc(-c2n[nH]c(C(=O)OCC)c2-c2cscn2)c(O)cc1O	Casp6 inh 45
O=C(NC1CCN(C(=O)Nc2ccccc2)CC1)C1CCCCC1	none (no result: Casp6 inh)
COc1cc(N)c(Cl)cc1C(=O)NC1CCN(Cc2ccccc2)CC1	Casp6 inh 49
O=C(Nc1nc2ccsc2c(=O)s1)c1ccco1	Casp6 inh 37
Cc1ccc(Cc2c(C3CCCCC3)nc3ccc(Br)cn23)cc1	none
S=C(N/N=C/c1ccc2ncccc2c1)Nc1ccccc1	UHRF1 binding 32.4
COc1cc(OC)nc(Oc2ccccc2C=O)n1	none
CC(Sc1nnc(Cc2ccccc2)o1)C(=O)NC1(C#N)CCCCC1 (configuration not stated)	UHRF1 binding 24
COc1ccccc1CNC(=O)C[C@@H]1C=C[C@@H](NC(C)=O)[C@@H](CO)O1	none (no result: LEDGF integ inh, MBD2 inh, UHRF1 binding)
C/C=C/c1ccc2c(c1)[C@H]1[C@H](CCN1S(=O)(=O)c1cccc(F)c1)[C@@H](CO)N2	none (no result: LEDGF integ inh, MBD2 inh, UHRF1 binding)
CN(C1=C(NC(=O)c2ccccc2)C(=O)c2ccccc2C1=O)C1CCS(=O)(=O)C1 (configuration not stated)	Casp6 inh 78
O=S1(=O)CCOCCCN1Cc1ccccc1F	UHRF1 binding 41
C[C@H]1CN([C@@H](C)CO)C(=O)c2ccccc2-c2ccccc2CO[C@@H]1CN(C)S(=O)(=O)c1ccc([N+](=O)[O-])cc1	none (no result: LEDGF integ inh, MBD2 inh, UHRF1 binding)
Cc1ccc(S(=O)(=O)N(C)C[C@@H]2OCCCC[C@@H](C)Oc3ccc(NS(=O)(=O)c4ccc(F)cc4)cc3C(=O)N([C@@H](C)CO)C[C@H]2C)cc1	none (no result: LEDGF integ inh, MBD2 inh, UHRF1 binding)
C[C@@H]1CN([C@@H](C)CO)C(=O)c2cc(NC(=O)Cn3cnnn3)ccc2O[C@H]1CN(C)C(=O)Nc1ccc(F)cc1	none (no result: LEDGF integ inh, MBD2 inh, UHRF1 binding)
C/C=C/c1cnc2c(c1)C(=O)N([C@H](C)CO)C[C@H](C)[C@@H](CN(C)S(=O)(=O)c1ccccc1)O2	none (no result: LEDGF integ inh, MBD2 inh, UHRF1 binding)
CCCC(=O)n1nc(-c2cccnc2)nc1NCc1ccc(OC)cc1	Casp6 inh 39
COc1ccc(S(=O)(=O)N(C)C[C@@H]2OCCCC[C@@H](C)Oc3ccc(NC(=O)Nc4c(C)noc4C)cc3C(=O)N([C@@H](C)CO)C[C@H]2C)cc1	none (no result: LEDGF integ inh, MBD2 inh, UHRF1 binding)
O=C1c2ccccc2-c2onc3ccc(N4CCCC4)c1c23	UHRF1 binding 23
O=C(c1ccncc1)N1CCCCN2[C@H](C1)[C@H](c1ccc(C#Cc3ccccn3)cc1)[C@@H]2CO	Casp6 inh 37 (no result: LEDGF integ inh, MBD2 inh, UHRF1 binding)
COc1ccc(-c2c(C)n([O-])c(C)c(C)[n+]2=O)cc1OC	UHRF1 binding 23 (no result: Casp6 inh)
CC1CCN(C(=O)Cn2ncc3c([nH]c4ccccc43)c2=O)CC1	none
O=S(=O)(NCC(c1cccnc1)N1CCOCC1)c1ccc(Cl)cc1 (configuration not stated)	UHRF1 binding 25
CCOc1ccc(NC(=O)CN(C)C(=O)c2csc3c2CCCC3)cc1OCC	none
C[C@@H]1CN([C@@H](C)CO)S(=O)(=O)c2ccc(C3=CCCC3)cc2O[C@H]1CN(C)C(=O)CN(C)C	none (no result: LEDGF integ inh, MBD2 inh, UHRF1 binding)
CCCCNC(=O)C[C@@H]1C[C@@]2(C(=O)OCC)CCC=C2N(Cc2ccc3c(c2)OCO3)C1=O	UHRF1 binding 21
CC(=O)Nc1ccc(NC(=O)COC(=O)c2ccc([N+](=O)[O-])o2)cc1	Casp6 inh 54
COc1ccc(S(=O)(=O)Nc2cccc3c2O[C@@H](CN(C)C(=O)Nc2ccc4c(c2)OCO4)[C@@H](C)CN([C@@H](C)CO)C3=O)cc1	none (no result: LEDGF integ inh, MBD2 inh, UHRF1 binding)
Nc1cc(Cl)ccc1N1C(=O)CCC1=O	none
O=C(O)c1ccc(NC(=O)c2ccc(Cl)cc2)c(NC(=O)c2ccc(Cl)cc2)c1	none
Cc1cc(C)cc(OCC(=O)NC2CCCc3ccccc32)c1 (configuration not stated)	UHRF1 binding 21 (no result: Casp6 inh)
Cc1cc(C(=O)N/N=C/c2cc(Br)c(Br)o2)n[nH]1	Casp6 inh 54
CN(C)CCNC(=O)c1cccc(S(=O)(=O)Nc2ccccc2F)c1	Casp6 inh 49
O=[N+]([O-])c1ccc(Sc2cccc[n+]2[O-])c2nonc12	Casp6 inh 62
COC(=O)c1ccc2nc(-c3ccco3)c(Cc3ccc(C)cc3)n2c1	UHRF1 binding 23
CCOc1ccccc1N(CC(=O)N(C)Cc1ccccc1)S(=O)(=O)c1ccccc1	UHRF1 binding 22.6
Fc1ccc(/C=N/NC(=S)Nc2cccnc2)cc1F	none
O=C(C[C@@H]1C=C[C@@H](NC(=O)c2ccc(F)cc2)[C@@H](CO)O1)NCCc1ccncc1	none (no result: LEDGF integ inh, MBD2 inh, UHRF1 binding)
O=C1/C(=C\c2ccc(O)cc2)SC(=S)N1c1cccnc1	none

Assay outcomes deposited in PubChem by several laboratories.
